Assay results reported in PubChem BioAssay (NCATS).
Inconclusive results are not listed. A call without a number means that no potency is given here. Values without a mark were called inactive. Active and inactive are the calls of the source. Calls come from the whole dose curve; as a rule, active = well fitted curve in the direction sought with a large enough effect; inconclusive = small, poorly fitted or top-dose-only effect, or another doubt; inactive = no such curve, though single readings can be large; an effect the other way counts as inactive or inconclusive.

Tests used:
[1] = qHTS for Inhibitors of the Aldehyde Dehydrogenase Family (ALDH1A2, ALDH1A3, ALDH2, ALDH3A1) (AID 2061307); note: nearly all actives have a fitted effect of over 50% in size; for potency: test system not described further here; potency is the fitted concentration of half-maximal effect
[2] = biological target: Aldehyde dehydrogenase, mitochondrial (Homo sapiens) (UniProt P05091); test: qHTS for Inhibitors of the Aldehyde Dehydrogenase Family (ALDH2) Primary screen (AID 2061308); note: nearly all actives have a fitted effect of over 55% in size; note: potency is the fitted concentration of half-maximal effect
[3] = biological target: Retinaldehyde dehydrogenase 3 (Homo sapiens) (UniProt P47895); test: qHTS for Inhibitors of the Aldehyde Dehydrogenase Family (ALDH1A3) Confirmatory screens (AID 2061311); note: nearly all actives have a fitted effect of over 60% in size; note: potency is the fitted concentration of half-maximal effect
[4] = biological target: Retinaldehyde dehydrogenase 3 (Homo sapiens) (UniProt P47895); test: qHTS for Inhibitors of the Aldehyde Dehydrogenase Family (ALDH1A3) Primary screen (AID 2061315)
[5] = biological target: Aldehyde dehydrogenase 1A1 (Homo sapiens) (UniProt P00352); test: qHTS for Inhibitors of the Aldehyde Dehydrogenase Family (ALDH1A1) Confirmatory screens (AID 2061316); note: nearly all actives have a fitted effect of over 65% in size; note: potency is the fitted concentration of half-maximal effect
[6] = biological target: Retinal dehydrogenase 2 (Homo sapiens) (UniProt O94788); test: qHTS for Inhibitors of the Aldehyde Dehydrogenase Family (ALDH1A2) Confirmation screens (AID 2061314); note: nearly all actives have a fitted effect of over 65% in size; note: potency is the fitted concentration of half-maximal effect
[7] = BET inhibitor-based combinations targeting novel dependencies in MECOM-rearranged (r) AML: SET-2 cell line (AID 2202231); details: SET-2 AML cells viability, CellTiter-Glo luminescence, 48 h; viability: stronger effect = lower value, concentration not given here; note: potency is the fitted concentration of half-maximal effect; nearly all actives have a fitted effect of over 35% in size
Summary of the method: (§1)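 Viability of cells (500 per well) is scored by luminescent CellTiter-Glo at 48 hr post-dosing. Eleven-point titrations are normalized to DMSO and empty controls and reduced to AUC values.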

[8] = BET inhibitor-based combinations targeting novel dependencies in MECOM-rearranged (r) AML: OCI-AML3 cell line (AID 2202232); details: Potency: OCI-AML3 viability; note: potency is the fitted concentration of half-maximal effect; nearly all actives have a fitted effect of over 35% in size
Summary of the method: as §1

[9] = BET inhibitor-based combinations targeting novel dependencies in MECOM-rearranged (r) AML: MV-4-11 cell line (AID 2202233); note: potency is the fitted concentration of half-maximal effect; nearly all actives have a fitted effect of over 45% in size
Summary of the method: (§2)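 Using pin-tool transfer, drugs were added in 11 doses to cells (500/well), incubated 48 hr, and assessed with CellTiter-Glo. Z-AUC is a mean-centring transformation applied separately to each screened line.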

[10] = BET inhibitor-based combinations targeting novel dependencies in MECOM-rearranged (r) AML: HNT-34 cell line (AID 2202234); note: potency is the fitted concentration of half-maximal effect; nearly all actives have a fitted effect of over 35% in size
Summary of the method: as §2

[11] = BET inhibitor-based combinations targeting novel dependencies in MECOM-rearranged (r) AML: UCSD-AML1 cell line (AID 2202235); note: potency is the fitted concentration of half-maximal effect; nearly all actives have a fitted effect of over 40% in size
Summary of the method: as §2

[12] = BET inhibitor-based combinations targeting novel dependencies in MECOM-rearranged (r) AML: AML-191 cell line (AID 2202236; note: potency is the fitted concentration of half-maximal effect; nearly all actives have a fitted effect of over 35% in size)
Summary of the method: as §1

[13] = BET inhibitor-based combinations targeting novel dependencies in MECOM-rearranged (r) AML: AML-194 cell line (AID 2202237; note: potency is the fitted concentration of half-maximal effect; nearly all actives have a fitted effect of over 40% in size)
Summary of the method: as §1

CCCCN1C(=O)c2ccccc2NC1c1ccc(OC)c(COc2ccc(NC(C)=O)cc2)c1 (stereo not drawn)
Potency [1]: 7.12 µM (active)
Potency [2]: inactive
Potency [3]: 12.6 µM (active)
Potency [4]: inactive

Cc1cc(-c2nnc3n2CCCCC3)c(C)n1-c1cccc2ccccc12
Potency [1]: inactive
Potency [2]: inactive
activity change, negative = inhibition [3]: -18.8% [at 0.022 µM]
Potency [5]: 12.7 µM (active)

COc1ccc(C2Nc3ccccc3C(=O)N2Cc2ccc(-c3ccccc3)cc2)cc1COc1ccc(NC(C)=O)cc1 (stereo not drawn)
Potency [1]: 1.79 µM (active)
Potency [2]: inactive
Potency [3]: 11.2 µM (active)
Potency [4]: inactive

Cc1ccc(-c2cnn(CC(=O)NCCc3ccccc3)c(=O)c2)cc1
Potency [1]: 12.7 µM (active)
Potency [2]: inactive
Potency [3]: 14.1 µM (active)
Potency [4]: inactive

O=C1Nc2ccccc2/C1=C/c1cccc(C(=O)O)c1
Potency [1]: 2.24 µM (active)
Potency [2]: inactive
Potency [3]: 4 µM (active)
Potency [5]: inactive

Cc1ccc(CN(C)c2ncnc3ccc(-c4ccc(C#N)n4C)cc23)o1
Potency [1]: 3.16 µM (active)
Potency [2]: inactive
Potency [3]: 22.4 µM (active)
Potency [4]: inactive
Potency [5]: 12.7 µM (active)

Cc1ccc(OCCn2c3c(c4ccccc42)CN(C(=O)C2CCCCC2)CC3)cc1
Potency [1]: 1.59 µM (active)
Potency [2]: inactive
Potency [3]: 11.3 µM (active)
Potency [4]: inactive
Potency [5]: 2.01 µM (active)

COc1ccc(C2Oc3ccccc3C(=O)N2Cc2ccccc2)cc1COc1ccc(NC(C)=O)cc1 (stereo not drawn)
Potency [1]: 0.283 µM (active)
Potency [2]: inactive
Potency [6]: 7.12 µM (active)
Potency [4]: inactive

Cc1ccc(NC(=O)CN2C(=O)N/C(=C\c3cccn3-c3ccc(C(=O)O)cc3)C2=O)cc1
Potency [1]: inactive
Potency [2]: inactive
Potency [3]: inactive
Potency [4]: inactive

Cc1ccc2nc3sc(C(=O)N4CCCCC4)cc3cc2c1
Potency [1]: 11.3 µM (active)
Potency [2]: inactive
Potency [3]: 12.7 µM (active)
Potency [4]: inactive

CC(=O)Nc1sc2c(c1-c1nc3ccccc3s1)CN(C(C)C)C2
Potency [1]: inactive
Potency [2]: inactive
Potency [3]: inactive
Potency [4]: inactive

NC(=O)C1CCN(c2nc(-c3cc4ccccc4o3)cs2)CC1
Potency [1]: 2.83 µM (active)
Potency [2]: inactive
Potency [3]: inactive
Potency [4]: inactive
Potency [5]: 6.34 µM (active)

O=C(OCC#CCSc1nnc(-c2cccc3ccccc23)o1)c1ccncc1
Potency [1]: inactive
Potency [2]: inactive
Potency [3]: 2.01 µM (active)
Potency [4]: inactive
Potency [5]: inactive

Cc1ccc(S(=O)(=O)Nc2cc(C(F)(F)F)ccc2C(=O)Nc2nc(-c3ccccc3)cs2)cc1
Potency [1]: 0.355 µM (active)
Potency [2]: inactive
Potency [3]: inactive
Potency [4]: inactive
Potency [7]: 14.8 µM (active)
Potency [8]: 7.42 µM (active)
Potency [9]: 8.33 µM (active)
Potency [10]: 7.42 µM (active)
Potency [11]: 8.33 µM (active)
Potency [12]: 5.9 µM (active)
Potency [13]: 9.34 µM (active)

N#Cc1c(-c2ccc(Br)cc2)no[n+]1[O-]
Potency [1]: 7.98 µM (active)
Potency [2]: 7.94 µM (active)
Potency [6]: 7.12 µM (active)
Potency [4]: inactive

NC(=O)C1CCN(c2nccc(-c3ccc4c(c3)OCCCO4)n2)CC1
Potency [1]: inactive
Potency [2]: inactive
Potency [3]: 12.7 µM (active)
Potency [4]: inactive
Potency [5]: 11.3 µM (active)

CNc1oc(-c2c[nH]c3ccccc23)nc1C#N
Potency [1]: 11.3 µM (active)
Potency [2]: inactive
Potency [6]: inactive
Potency [4]: inactive

N#Cc1cccnc1SC1=NS(=O)(=O)c2ccccc21
Potency [1]: 0.891 µM (active)
Potency [2]: 3.16 µM (active)
Potency [3]: 1.27 µM (active)
Potency [5]: 0.0712 µM (active)

c1csc(CNc2ccc(N3CCOCC3)cc2)c1
Potency [1]: inactive
Potency [2]: inactive
Potency [6]: 22.5 µM (active)

Cc1csc(CN(C)c2ncnc3ccc(-c4ccc5c(c4)OCO5)cc23)n1
Potency [1]: 0.201 µM (active)
Potency [2]: inactive
Potency [3]: 25.1 µM (active)
Potency [4]: inactive
Potency [5]: 12.7 µM (active)

CN1C(=O)Cc2cc([S+](=O)([O-])N3CCN([S+](=O)([O-])c4c(F)cccc4F)CC3)ccc21
Potency [1]: inactive
Potency [2]: inactive
Potency [3]: inactive
Potency [4]: inactive

N#Cc1cnc(NS(=O)(=O)c2ccc(NC(=O)Cc3ccc(Cl)c(Cl)c3)cc2)s1
Potency [1]: 25.2 µM (active)
Potency [2]: inactive
Potency [3]: inactive
Potency [4]: inactive
Potency [5]: inactive

COc1cc2ncnc(N(C)Cc3csc(C)n3)c2cc1-c1ccc2c(c1)OCO2
Potency [1]: inactive
Potency [2]: inactive
Potency [6]: inactive
Potency [4]: inactive

C=C1[C@@H](OC(C)=O)CC[C@@]2(C)[C@@H](OC(C)=O)[C@H](OC(C)=O)C3=C(C)C[C@H](OC(=O)C(C)CC)[C@@H]([C@@H](OC(C)=O)[C@H]12)C3(C)C (stereo partly drawn)
Potency [1]: inactive
Potency [2]: 2.51 µM (active)
Potency [3]: inactive
Potency [4]: inactive
Potency [5]: inactive

CN(C)CCCNc1ccc(NC(=O)c2cccs2)cn1
Potency [1]: inactive
Potency [2]: inactive
Potency [6]: 5.65 µM (active)
Potency [4]: inactive

Cc1ccc(N[S+](=O)([O-])c2cc3c(cc2Cl)NC(=O)CO3)cc1Br
Potency [1]: 10.1 µM (active)
Potency [2]: inactive
Potency [6]: 14.2 µM (active)
Potency [4]: inactive

CC(C)(Nc1nc(-c2ccccc2C(F)(F)F)nc2ccccc12)c1ccc(-c2cccc(C(F)(F)F)c2)cc1
Potency [1]: inactive
Potency [2]: inactive
Potency [3]: inactive
Potency [4]: inactive

Nc1ccc(Nc2cc(O)c3ncccc3c2)cc1
Potency [1]: inactive
Potency [2]: inactive
Potency [3]: 0.712 µM (active)
Potency [5]: 14.2 µM (active)

Nc1nccc(-c2c(-c3ccc(F)cc3)ncn2C2CCCCC2)n1
Potency [1]: inactive
Potency [2]: inactive
Potency [3]: inactive
Potency [4]: inactive
Potency [7]: 20.9 µM (active)
Potency [9]: 16.6 µM (active)
Potency [10]: 20.9 µM (active)
